Shown is part of a subset that was picked to be rich in hits.
Vaccinia inh – blocks a specific stage of Vaccinia orthopoxvirus infection, primary screen, cell-based, single point; Vaccinia-infected cells, mCherry/Venus stage reporter fluorescence; active compounds read low; activity change (mCherry), % (no concentration beside the values); 89,000 tested, 0.01% active; in the data active = activity change below about -37%, passing the limit was not always enough; tested in A549 cells
An asterisk follows results filed as active.

SMILES | Vaccinia inh
Cc1ccc(S(=O)(=O)N(C)C[C@H]2Oc3ccc(NS(=O)(=O)c4cccs4)cc3CC(=O)N([C@H](C)CO)C[C@@H]2C)cc1 | -2
O=C(C[C@H]1CC[C@H](NC(=O)Nc2ccccc2F)[C@@H](CO)O1)NCc1ccc(F)cc1 | 6
COc1cccc(CNC(=O)[C@H]2[C@H](CO)[C@H]3Cn4c(cccc4=O)[C@@H]2N3C(=O)C2CCC2)c1 | 13
O=C(Nc1ccc2c(c1)OCO2)N[C@H]1C=C[C@H](CC(=O)N2CCN(c3ccccc3)CC2)O[C@@H]1CO | -11
CCCC#Cc1cnc2c(c1)C(=O)N([C@H](C)CO)C[C@@H](C)[C@H](CN(C)Cc1ccc(F)cc1)O2 | -15
COc1ccc2c3c([nH]c2c1)[C@@H](CO)N(C(=O)C1CCC1)CC31CN(C)C1 | 13
C[C@@H]1CN([C@@H](C)CO)C(=O)c2cc(NC(=O)C3CC3)ccc2O[C@H]1CN(C)S(=O)(=O)c1cn(C)cn1 | 25
C[C@H]1CN([C@@H](C)CO)C(=O)c2cc(NC(=O)CCCN(C)C)ccc2O[C@@H]1CN(C)Cc1ccncc1 | 16
CCNC(=O)c1cc2c(c(-c3cccc(-c4cccc(F)c4)c3)n1)[C@@H](CCO)N([S@](=O)C(C)(C)C)C2 | -24
COc1ccc2c3c([nH]c2c1)[C@@H](CO)N(C(=O)c1cccnc1)CC31CCN(C(=O)c2cccnc2)CC1 | 28
COc1cccc(CN2CC3(CN(C(=O)Nc4c(C)noc4C)C3)c3c([nH]c4cc(OC)ccc34)[C@@H]2CO)c1 | 14
C[C@H](CO)N1C[C@H](C)[C@H](CN(C)C(=O)c2ccccc2F)Oc2ncc(C#C[C@@H](C)O)cc2C1=O | 5
C[C@H](CO)N1C[C@H](C)[C@H](CN(C)S(=O)(=O)c2ccc(F)cc2)Oc2cc(C#Cc3ccncc3)ccc2S1(=O)=O | -20
CO[C@@H](CN(C)C(=O)c1ccc2c(c1)OCO2)[C@@H](C)CN([C@@H](C)CO)S(=O)(=O)c1ccc(F)cc1 | -1
O=C(C1CCC1)N1CC2(C1)[C@@H](c1ccccc1)[C@@H](CO)N2Cc1ccccc1F | -10
C/C=C/c1ccc2c(c1)O[C@@H](CN(C)C(=O)Cc1ccncc1)[C@H](C)CN([C@H](C)CO)S2(=O)=O | -9
CO[C@H]1CN(C)C(=O)c2ccc(NC(=O)c3ccc(F)cc3)cc2OC[C@H](C)N(C(=O)c2ccc(F)cc2)C[C@@H]1C | -87*
CCC(=O)N1CC(=O)N2[C@@H](CO)[C@H](c3ccc(C#CCc4ccccc4)cc3)[C@@H]2C1 | 13
COCC(=O)N1C[C@H](C)[C@H](OC)CN(C)C(=O)c2ccc(NC(=O)c3cnccn3)cc2OC[C@H]1C | 35
C[C@@H]1CN([C@@H](C)CO)S(=O)(=O)c2ccc(C#Cc3ccncc3)cc2O[C@H]1CN(C)S(=O)(=O)c1ccc(F)cc1 | -29
COCC#Cc1cnc2c(c1)C(=O)N([C@@H](C)CO)C[C@@H](C)[C@@H](CN(C)C(=O)Cc1cccnc1)O2 | 15
CN(C)C(=O)c1ccc(-c2ccc3c(c2)[C@@H]2[C@@H](CCN2Cc2ccc4c(c2)OCO4)[C@H](CO)N3)cc1 | -29
COc1ccccc1-c1ccc2c(c1)[C@@H]1[C@@H](CCN1C(=O)C1CC1)[C@@H](CO)N2 | -31
O=C(Nc1ccc(C(F)(F)F)cc1)Nc1ccc2c(c1)[C@H]1C[C@@H](CC(=O)N3CCc4ccccc4C3)O[C@H](CO)[C@H]1O2 | -32
C[C@@H](O)C#Cc1ccc2c(c1)O[C@@H](CN(C)Cc1ccc(-c3ccccc3)cc1)[C@@H](C)CN([C@@H](C)CO)S2(=O)=O | -92*
SMILES | Vaccinia inh
O=C(Nc1ccc2c(c1)[C@@H]1C[C@@H](CC(=O)N3CCc4ccccc4C3)O[C@@H](CO)[C@@H]1O2)Nc1ccccc1F | -93*
CN(C)CC#Cc1ccc([C@H]2[C@@H](CO)N3C(=O)CN(C(=O)c4cccnc4)C[C@@H]23)cc1 | 4
CNC[C@H]1Oc2ccc(NC(=O)NC(C)C)cc2CC(=O)N([C@H](C)CO)C[C@@H]1C | 9
CC(C)CC#Cc1ccc([C@@H]2[C@@H](CO)N3C(=O)CN(C(=O)Cc4ccccc4)C[C@@H]23)cc1 | -2
COc1ccc2c3c([nH]c2c1)[C@@H](CO)N(C(=O)C1CCC1)CC31CN(C(=O)c2ccccn2)C1 | -2
CN(C)CC(=O)Nc1ccc2c(c1)[C@H]1C[C@@H](CC(=O)NCc3cccc(F)c3)O[C@@H](CO)[C@H]1O2 | 6
O=C(C[C@H]1C[C@H]2c3cc(NC(=O)c4ccc5c(c4)OCO5)ccc3O[C@H]2[C@H](CO)O1)NCC1CC1 | 5
CO[C@@H]1CN(C)C(=O)c2ccc(NC(=O)c3cnccn3)cc2OC[C@@H](C)N(C)C[C@@H]1C | 12
COc1ccccc1-c1ccc2c(c1)[C@@H]1[C@@H](CCN1C(=O)C1CCCCC1)[C@@H](CO)N2 | -86*
C[C@@H]1CN([C@@H](C)CO)C(=O)c2cccc(NC(=O)Nc3ccc4c(c3)OCO4)c2O[C@H]1CN(C)Cc1ccc2c(c1)OCO2 | -10
C[C@@H]1CN([C@@H](C)CO)C(=O)c2cc(C3=CCCC3)cnc2O[C@@H]1CN(C)S(=O)(=O)c1cn(C)cn1 | 8
C[C@H]1CN([C@@H](C)CO)C(=O)c2cc(C#CCN(C)C)cnc2O[C@H]1CN(C)S(C)(=O)=O | 29
C[C@@H]1CN([C@@H](C)CO)C(=O)c2cc(C3=CCCCC3)cnc2O[C@H]1CN(C)C(=O)Cc1cccnc1 | 3
COCC(=O)N1C[C@@H](C)[C@H](OC)CN(C)C(=O)c2ccc(NC(=O)c3cnccn3)cc2OC[C@H]1C | 10
CCCN1[C@H](C(=O)OC)[C@@H](CO)[C@@H]2Cn3c(ccc(-c4ccccc4OC)c3=O)[C@@H]21 | 13
O=C(c1cnccn1)N1CC(=O)N2[C@H](CO)[C@@H](c3ccc(C4=CCCCC4)cc3)[C@@H]2C1 | -17
C[C@H](CO)N1C[C@H](C)[C@@H](CN(C)S(=O)(=O)c2cn(C)cn2)Oc2ccc(NC(=O)Nc3cccc4ccccc34)cc2C1=O | 24
COc1ccccc1-c1ccc2c(c1)[C@@H]1[C@@H](CCN1C(=O)C1CCOCC1)[C@H](CO)N2 | -2
O=C(C[C@@H]1C=C[C@@H](NC(=O)c2ccncc2)[C@@H](CO)O1)Nc1ccccc1 | 16
CCCC(=O)Nc1ccc2c(c1)OC[C@H](C)N(Cc1ccccc1)C[C@H](C)[C@@H](OC)CN(C)C2=O | -22
CN(C)C(=O)c1ccc(-c2cccc(-c3nc(C(=O)NC4CCC4)cc4c3[C@@H](CCO)N([S@](=O)C(C)(C)C)C4)c2)cc1 | -11
OC[C@@H]1Nc2ccc(-c3ccccc3)cc2[C@H]2[C@@H]1CCN2Cc1ccc(F)cc1 | -27
C[C@H](CO)N1C[C@H](C)[C@@H](CN(C)S(=O)(=O)c2ccc(Cl)cc2)Oc2c(NC(=O)CCCCCC(=O)Nc3ccccc3N)cccc2C1=O | -9
C[C@H]1CN([C@@H](C)CO)C(=O)c2cc(-c3cccnc3)cnc2O[C@H]1CN(C)C(=O)Nc1ccc(C(F)(F)F)cc1 | -2
C#CCN([C@H](/C=C/C1CC1)[C@@H](O)Cc1ccccc1)[C@@H](Cc1ccccc1)C(=O)OC | 10
COc1ccc(S(=O)(=O)N(C)C[C@@H]2Oc3ccc(NS(=O)(=O)c4ccc(F)cc4)cc3CC(=O)N([C@@H](C)CO)C[C@H]2C)cc1 | -11
Cc1noc(C)c1NC(=O)N1C[C@@H](O)COC[C@@H]2O[C@@H](CC(=O)NCC3CCCCC3)CC[C@H]21 | 7
